About 83,000 compounds went through this panel and 20% of them were active in at least one assay; those are over-represented in the sample as a whole.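 A percent growth of 40 corresponds to 60% growth inhibition; 0 means no net growth; -100 means all cells died. Active threshold: below 10.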 Active and inactive are the calls of the source.
Tests used:
Experiment in all cases: NCI-60 one-dose screen, 48 h (100 = growth as untreated, 0 = no growth, -100 = all killed)
Conditions in all cases: 10 µM unless noted
[1] = test system: NCI-H23 lung
[2] = test system: NCI-H226 lung
[3] = test system: NCI-H322M lung
[4] = test system: HOP-62 NSCLC
[5] = test system: NCI-H460 lung
[6] = test system: HOP-92 NSCLC
[7] = test system: NCI-H522 lung
[8] = test system: A549/ATCC NSCLC
[9] = test system: 786-0 renal
[10] = test system: COLO 205 colon
[11] = test system: DU-145 prostate
[12] = test system: K-562 leukemia
[13] = test system: MALME-3M melanoma
[14] = test system: MDA-MB-231 breast
[15] = test system: RXF 393 renal
[16] = test system: SF-268 CNS
[17] = test system: SF-295 CNS
[18] = test system: SF-539 CNS
[19] = test system: UACC-257 melanoma
[20] = test system: M14 melanoma

Measured: growth

Cc1cc(Br)c2nsnc2c1[N+](=O)[O-]
inactive: [2] 44.4% | [3] 88.2% | [4] 55.6% | [6] 62.5% | [8] 54.4% | [9] 17.8% | [11] 18.9% | [12] 22.7% | [13] 82.4% | [14] 30% | [15] 48.2% | [16] 32.3% | [17] 33.8% | [19] 66.9%
active: [1] -6.95% | [5] 2% | [7] -40% | [10] 0.766% | [18] 9.73% | [20] 3.57%

OC(c1cc(-c2ccc(Cl)cc2)nc2c(Cl)cccc12)C1CCCCN1 (stereo not given)
active: [1] -9.58% | [2] -44.1% | [3] -54.8% | [4] -92.2% | [5] -87.4% | [6] -29.4% | [7] -89.1% | [8] -82.9% | [9] -75% | [10] -91.1% | [11] -96.3% | [12] -30.9% | [13] -50.2% | [14] -71.1% | [15] -98.1% | [16] -65.7% | [17] -80.8% | [18] -72.4% | [19] -77%

c1ccc(-c2cccc(-c3ccccn3)n2)nc1
active: [2] 4.69% | [4] 7.3% | [5] 3.53% | [8] 9.52% | [10] 4.26% | [12] 4.95% | [13] 3.68% | [18] 5.87% | [19] -4.86% | [20] -17.8%
inactive: [1] 21.3% | [3] 26.9% | [6] 42.4% | [7] 18.3% | [9] 16.2% | [11] 17.8% | [14] 44.1% | [15] 26.2% | [16] 19.9% | [17] 19.5%

O=Nc1ccc2ccccc2c1O
inactive: [1] 56.6% | [2] 102% | [3] 103% | [4] 95.2% | [5] 97.5% | [6] 90.1% | [7] 74.7% | [8] 87.1% | [9] 98% | [10] 75.1% | [11] 94.3% | [12] 80.9% | [13] 63.4% | [14] 54.6% | [15] 93.8% | [16] 91.6% | [17] 83% | [18] 108% | [19] 18.3%

COC(=O)Nc1nc2ccc(C3(c4ccc(F)cc4)OCCO3)cc2[nH]1
inactive: [1] 47.4% | [2] 63.9% | [3] 51.7% | [4] 35.8% | [5] 10.4% | [6] 41.1% | [8] 21.7% | [9] 51% | [11] 12.2% | [13] 31.1% | [14] 30.3% | [16] 50.5% | [19] 45.5% | [20] 23.3%
active: [7] -37.2% | [10] 0.171% | [12] 9.31% | [15] 0.251% | [17] 4.04% | [18] -13.9%

Cc1cc2cccnc2c2ncccc12
inactive: [1] 18.7% | [3] 40.4% | [4] 12% | [6] 44.6% | [7] 22.1% | [8] 12.3% | [9] 18.9% | [11] 20.7% | [12] 14.3% | [13] 49.3% | [14] 44.2% | [15] 13.3% | [16] 15.9% | [17] 28.5% | [18] 13%
active: [2] -2.12% | [5] 0.789% | [10] 9.8% | [19] -1.02%

NCCCN(CCCN)CCCNCc1c2ccccc2c(CNCCCN(CCCN)CCCN)c2ccccc12
inactive: [1] 92.2% | [2] 87.2% | [3] 84.4% | [4] 87.2% | [5] 93.9% | [6] 95.9% | [7] 89.7% | [8] 95.2% | [9] 99.1% | [10] 95.9% | [11] 100% | [12] 83.3% | [13] 51.7% | [14] 102% | [15] 98.4% | [16] 88.7% | [17] 100% | [18] 91.8% | [19] 93.2%

COc1c(C)c2c(c(O)c1C/C=C(\C)CCC(=O)O)C(=O)OC2
inactive: [1] 33.9% | [2] 58.8% | [3] 38.3% | [4] 46.6% | [6] 73.9% | [7] 19.4% | [8] 11.6% | [9] 21.3% | [10] 39.3% | [11] 50.8% | [12] 20.2% | [13] 38.8% | [14] 57% | [15] 50.7% | [16] 34.8% | [17] 16.8% | [18] 40.7% | [19] 13.2%
active: [5] 9.24%

CN=C(N)N/N=C(\c1ccccc1)c1ccc(Br)cc1
active: [3] 0.506% | [4] 8.02% | [5] 6.18% | [7] -29.9% | [8] 9.47% | [10] -55.6% | [11] -9.2% | [12] -6.02% | [14] -9.39% | [15] -0.626% | [17] -46% | [18] -19.2%
inactive: [1] 21% | [2] 15.6% | [6] 32.2% | [9] 13.4% | [13] 25.9% | [16] 11.9% | [19] 47.2%

O=C(/C=C/C(Cl)(Cl)Cl)Nc1ccc(Cl)cc1
inactive: [1] 81.5% | [2] 106% | [3] 126% | [4] 125% | [5] 115% | [6] 82.1% | [8] 103% | [9] 109% | [10] 98.6% | [11] 97.7% | [12] 65.7% | [13] 121% | [14] 113% | [15] 87% | [16] 112% | [17] 115% | [18] 103% | [19] 102%
active: [7] -51.6%

N#CC(=C1SCS1)[N+](=O)[O-]
active: [5] -6.65% | [7] -40.3% | [10] -21.5% | [11] 2.38% | [20] -1.46%
inactive: [1] 43.9% | [2] 75.3% | [3] 70.7% | [4] 41.7% | [6] 63% | [8] 20.9% | [9] 21.8% | [12] 28.4% | [13] 21.4% | [14] 16% | [15] 12.2% | [16] 34.9% | [17] 35.9% | [18] 11.5% | [19] 35.3%

CCOC(=O)c1c(C)[nH]c2ccc(O)cc12
inactive: [1] 103% | [2] 94.3% | [3] 99.7% | [4] 107% | [5] 98.3% | [6] 103% | [7] 52.7% | [8] 95.7% | [9] 100% | [10] 113% | [11] 106% | [12] 101% | [13] 103% | [14] 96.7% | [15] 109% | [16] 97.7% | [17] 111% | [18] 98.1% | [19] 92.9% | [20] 101%

Cc1ccc2c(c1)sc(-c1ccc(N(C)C)cc1)[n+]2C
inactive: [1] 12.2% | [2] 17.8% | [3] 12.7% | [8] 26.6% | [11] 20.4% | [15] 39.7% | [16] 18.5% | [18] 12.5%
active: [4] 1.81% | [5] -25.7% | [6] -38.6% | [7] 8.21% | [9] 7.31% | [10] -83% | [12] -21.7% | [13] 0.435% | [14] 2.82% | [17] -5.75% | [19] 4.53%

NC(=S)N/N=C/c1ncccc1O
active: [1] -6.55% | [5] 8.78% | [6] 2.7% | [9] -17.1% | [15] 9.63% | [18] -7.14% | [20] -56.2%
inactive: [2] 39% | [3] 40.2% | [4] 17.8% | [7] 26% | [8] 28% | [10] 11.2% | [11] 12.7% | [12] 24% | [13] 54% | [14] 34.8% | [16] 14.9% | [17] 21.5% | [19] 18.9%

Cn1c(-c2ccccc2)c(/C=C/C2=[N+](C)c3ccccc3C2(C)C)c2ccccc21
inactive: [2] 13.5% | [3] 50.3% | [4] 10.2% | [9] 24.2% | [11] 20.2% | [14] 15.6% | [15] 35.2% | [16] 18% | [17] 11.8% | [18] 11.9%
active: [1] 7.45% | [5] 2.46% | [6] -17.1% | [7] -28.6% | [8] 6.27% | [10] -83.9% | [12] 6.23% | [13] -6.21% | [19] -51.5%

COC1=CC(=O)c2c(O)c3c(c(O)c2C1=O)CC(C)(O)OC3 (stereo not given)
active: [1] -27% | [3] 5.37% | [4] 9.06% | [5] 4.74% | [6] -16.4% | [8] 2.13% | [10] -61.7% | [13] -96.6% | [17] 5.39% | [18] -2.19% | [19] 5.54%
inactive: [2] 90.1% | [7] 14.7% | [9] 34% | [11] 12.7% | [12] 13.4% | [14] 28.3% | [15] 11.1% | [16] 18.3%

[Cl-].[Rh+3].c1ccc(-c2ccnc3c2ccc2c(-c4ccccc4)ccnc23)cc1.c1ccc(-c2ccnc3c2ccc2c(-c4ccccc4)ccnc23)cc1.c1ccc(-c2ccnc3c2ccc2c(-c4ccccc4)ccnc23)cc1
active: [8] -0.367% | [18] -5.79%
inactive: [1] 86.6% | [2] 107% | [3] 105% | [4] 92% | [5] 92.4% | [6] 80.9% | [7] 42.1% | [9] 84.8% | [10] 64.6% | [11] 126% | [12] 34.7% | [13] 94.3% | [14] 93.6% | [15] 22.1% | [16] 95% | [17] 69.5% | [19] 63.6% | [20] 45.7%
